Screening results deposited in PubChem by National Center for Advancing Translational Sciences (NCATS).
ELG1 repair inh: inhibitors of ELG1-dependent DNA repair in HEK293T cells | 330,000 compounds, 2.3% hits | HEK293T ELG1-luciferase reporter, luminescence, 16 h; DNA damage induced by 5-fluorouridine | Potency, µM (top dose mostly 46.1 µM), inactives show at the top dose activity change, negative = inhibition, actives largely listed as inhibitors; note: potency is the fitted concentration of half-maximal effect; nearly all actives have a fitted effect of over 55% in size
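Quantitative HTS, concentration-response format. 2,000 cells/well co-treated with 5-fluorouridine and compound, 16 hr in 5% CO2 at 37 °C; ONE-Glo luminescence read after 30 min.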
TDP1 cell CPT: DT40-hTDP1 cell growth loss with CPT; chicken DT40 Tdp1-/-;hTDP1 cells + 20 nM CPT, ATP luminescence, 48 h; Potency, µM (series often up to 46.2 µM), for inactives: top-dose activity change, negative = growth inhibition, actives largely listed as inhibitors; 420,000 compounds, 12% hits; note: potency is the fitted concentration of half-maximal effect; nearly all actives have a fitted effect of over 55% in size
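Chicken DT40 Tdp1-/- cells stably complemented with human TDP1 were seeded at 400 cells/well in medium containing 20 nM camptothecin, exposed to pin-transferred compounds, and grown at 37 °C for at least 48 hr. Viability was read as ATP luminescence.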
HT1080-NT tox: kills 2HG-producing HT-1080-NT fibrosarcoma cells; HT-1080-NT fibrosarcoma viability, CellTiter-Glo ATP luminescence, 48 h; 360,000 compounds, 1.6% hits; Potency, µM (titrated, usually from 46.1 µM), for the others: at the top dose activity, negative = less viability, usual class: cytotoxic;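 note: NT is the 2HG producing partner of a matched IDH1 knockdown line; potency is the fitted concentration of half-maximal effect; 0% = DMSO-treated cells and -100% = media-only wells without cells; nearly all actives have a fitted effect of over 55% in size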
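HT-1080-NT fibrosarcoma cells (2HG-overproducing), 750 cells/well in RPMI with 5% FBS, dosed after 2 h and incubated 48 h at 37C. CellTiter-Glo luminescence normalized to DMSO and no-cell wells; concentration-response curves fitted and classed.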
TDP1 cell noCPT: qHTS for Inhibitors of human tyrosyl-DNA phosphodiesterase 1 (TDP1): qHTS in cells in absence of CPT | 420,000 compounds, 15% hits | DT40 Tdp1-/- hTDP1 cells, no CPT, ATP luminescence, 48 h | Potency, µM (top dose mostly 46.2 µM), for inactives: at the highest dose activity change, negative = growth inhibition, actives largely listed as inhibitors | AID 686978, 2013; note: potency is the fitted concentration of half-maximal effect; nearly all actives have a fitted effect of over 55% in size
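Compound effects on proliferation are scored in DT40 Tdp1-/-;hTDP1 cells in the absence of CPT. ATP levels (CellTiter-Glo luminescence) are recorded after a ≥48 hr, 37 °C incubation.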
IL1B secr inh: blocks inflammasome-driven IL-1 beta release | THP-1 LPS/ATP IL-1B secretion, AlphaLISA, 16 h; stronger effect = lower value | 360,000 compounds, 4.7% hits | AID 743279 | activity change, % at 57.5 µM; in the data active = activity change below about -50%; inconclusive = mostly about -30% to -49%
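THP-1 cells pretreated 1 hr with compounds (up to 57.5 uM final), then stimulated with LPS (250 ng/mL final) plus ATP (1.25 mM final); secreted IL-1B measured by AlphaLISA after 16 hr, decreased signal indicating inhibition.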
HT1080 IDH1KD tx: HT-1080 IDH1 knockdown cell toxicity (counter line). AID 686971. Potency, µM (top dose mostly 46.1 µM), without a hit: at the highest dose activity, negative = toxicity, most hits filed as cytotoxic. 360,000 compounds, 2% hits. HT-1080 IDH1 knockdown viability, ATP luminescence, 48 h;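 note: potency is the fitted concentration of half-maximal effect; 0% = DMSO wells and -100% = cell-free medium wells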
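HT-1080-IDH1KD cells (IDH1 knocked down), 750/well in RPMI with 5% FBS, treated with compound 48 h at 37 degrees C. Viability by CellTiter-Glo luminescence, normalised to DMSO and no-cell wells; concentration-response curves classed.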
Starred values were filed as active, the others as inactive; i = inactive; u = inconclusive; x = no result shown; [ ] = another dose, or the depositor's remark. In the library only some 19% were active in any assay of this set; here they are far more common. Unless noted, calls come from the whole dose curve; as a rule, active = well fitted curve in the direction sought with a large enough effect; inconclusive = small, poorly fitted or top-dose-only effect, or another doubt; inactive = no such curve, though single readings can be large; an effect the other way counts as inactive or inconclusive. Unless noted, % is set by controls: 0 for no effect and ±100 for the full control effect.

SMILES	ELG1 repair inh	TDP1 cell CPT	HT1080-NT tox	TDP1 cell noCPT	IL1B secr inh	HT1080 IDH1KD tx
CC1=C(C(=O)N(C(C)C)C(C)C)CC(CC(=O)NCc2ccco2)C(=O)N1CCCN1CCCC1=O (stereo not drawn)	x	1.5%	u	4.2%	7.0	2.5%
CC(O)COCC1OC2OC3C(COCC(C)O)OC(OC4C(COCC(C)O)OC(OC5C(COCC(C)O)OC(OC6C(COCC(C)O)OC(OC7C(COCC(C)O)OC(OC8C(COCC(C)O)OC(OC1C(OCC(C)O)C2OCC(C)O)C(OCC(C)O)C8OCC(C)O)C(OCC(C)O)C7OCC(C)O)C(OCC(C)O)C6OCC(C)O)C(OCC(C)O)C5OCC(C)O)C(OCC(C)O)C4OCC(C)O)C(OCC(C)O)C3OCC(C)O (stereo not drawn)	x	2.2%	x	-4.1%	x	x
COc1ccc(-c2csc3ncn(-c4ccccc4OC)c(=O)c23)cc1OC	u	u	-25.9%	23.1µM*	-12.6	u
CCOc1ccc(CCNC(=O)CCc2c(C)nc3cc(-c4ccccc4OC)nn3c2C)cc1	x	u	x	14.6µM*	x	x
COc1cc(OC)cc(C(=O)NCC(=O)Nc2ccc(-c3ccccc3)cc2)c1	u	16.4µM*	2.91µM*	18.4µM*	38.9	5.8µM*
CN(CC(=O)Nc1ccc(Cl)cc1)c1ccc(S(=O)(=O)N2CCCCC2)cc1[N+](=O)[O-]	18.4µM*	18.4µM*	-23.3%	u	-60.6*	u
Cc1ccc2c(=O)[nH]c(Cc3ccccc3C(=O)O)nc2c1	u	u	0.0%	18.4µM*	-7.0	-2.3%
CCCCCCCCNCCS(=O)(=O)NC1CCCCC1	x	u	-13.3%	u	-70.2*	-14.6%
CC1C(=O)N(Cc2cn(CCC3OCCO3)nn2)CCS(=O)(=O)N1Cc1ccc(-c2ccc(Cl)c(Cl)c2)cc1 (stereo not drawn)	x	14.6µM*	u	6.51µM*	-19.0	u
COc1cc(C#Cc2c(-c3cncn3C)n(C)c3ccc(-c4ccc(OC)c(OC)c4)cc23)cc(OC)c1	7.3µM*	u	-22.1%	u	-11.9	u
CC(C)C(=O)NCC(c1ccc2c(c1)OCO2)N1CCN(c2ccccc2)CC1 (stereo not drawn)	x	-1.1%	x	-13.3%	x	x
CCc1ccc(NC(=O)Cn2c(=O)c(-c3ccccc3NC(C)=O)nc3ccccc32)cc1	x	-6.7%	x	-19.7%	x	x
CC(C)C[C@@H](CN1CCCC1CN1C(=S)NC[C@@H]1Cc1ccc(O)cc1)N1C[C@H](Cc2ccccc2)N(CCc2ccccc2)C1=S (stereo partly drawn)	x	u	-3.3%	14.6µM*	-15.6	0.8%
COc1cccc(-c2cn3nc4c(nc3n2)CCCC4)c1	u	-35.3%	u	16.4µM*	-12.7	16.4µM*
O=C(OC(C(=O)NC1CCCCC1)c1ccc(C(F)(F)F)cc1)c1ccco1 (stereo not drawn)	0.4%	0.1%	-0.2%	u	3.9	2.5%
CCOC(=O)c1sc(NC(=O)C2CC(=O)N(c3ccc4c(c3)OCCO4)C2)nc1C (stereo not drawn)	-26.4%	-28.8%	1.5%	u	-4.7	0.0%
C[S+](C)CC(=O)c1ccc2ccccc2c1	x	-15.3%	x	-12.1%	x	x
CC1=C(C(=O)OC2CCCCC2)C(c2ccco2)C2=C(CC(C)(C)CC2=O)N1 (stereo not drawn)	u	18.4µM*	6.5%	u	-13.7	1.4%
O=C(CC[C@H]1O[C@@H](n2ccc(=O)[nH]c2=O)[C@H](O)[C@@H]1O)N[C@H](Cc1ccccc1)C(=O)NCCCc1ccccc1	x	-6.7%	20.9%	0.8%	17.5	16.9%
CCO[C@H]1OC(C(=O)N2CCN(Cc3ccc4c(c3)OCO4)CC2)=C[C@@H](C2CCCCC2)[C@@H]1CCCO	-11.7%	14.6µM*	-10.3%	16.4µM*	4.7	-13.9%
Nc1ccn(C(C=O)CC(C=O)CO)c(=O)n1 (stereo not drawn)	x	-17.0%	12.9%	-5.6%	-0.5	6.5%
Cc1ccc(C)c(Nc2nnc(-c3ccc(C)c(S(=O)(=O)N4CCN(C)CC4)c3)c3ccccc23)c1	x	u	x	23.1µM*	x	x
CCOc1ccc(CC(=O)NC2CC(=O)N(c3cccc(F)c3)C2)cc1 (stereo not drawn)	x	5.2%	x	7.1%	x	x
NS(=O)(=O)c1ccc(CNC(=O)c2cccnc2Cl)cc1	7.3%	-2.1%	8.1%	-18.5%	3.0	13.1%
CCc1noc(C)c1C(=O)N1CCOc2ccc(CN3CCN(c4ccccn4)CC3)cc2C1	x	8.1%[9.04 µM]	x	-2.9%	x	x
SMILES	ELG1 repair inh	TDP1 cell CPT	HT1080-NT tox	TDP1 cell noCPT	IL1B secr inh	HT1080 IDH1KD tx
O=S(=O)(Nc1ccccc1Cl)c1cc(NC(=S)NCCN2CCOCC2)ccc1Cl	u	5.0%	-18.9%	u	12.3	-18.3%
CCc1ccc(-n2c(=O)c3ccccc3n(CC(=O)C(C)(C)C)c2=O)cc1	-17.3%	u	1.5%	18.4µM*	0.0	3.0%
O=C(/C=C/c1ccccc1)c1ccc(NC2=NCCCS2)cc1	u	14.6µM*	-11.3%	11.6µM*	-101.6*	-16.5%
C[C@@]12C(=O)Nc3ccc(F)cc3C(=O)N1[C@H]1c3ccccc3OC[C@@H]1[C@@H]2c1ccccc1	11.8%	u	-9.7%	-10.2%	u	-4.0%
COc1ccc(OC)c(-c2noc(CSc3nnc(-c4ccccc4)n3-c3ccccc3)n2)c1	x	14.6µM*	x	5.17µM*	x	x
CCOC(=O)N1CCC(N(CCN(C)C)C(=S)Nc2cc(Cl)ccc2C)CC1	-15.4%	-6.2%	4.4%	-4.4%	37.5	0.9%
Cc1ccc(CN2CC(C(=O)N3CCN(S(=O)(=O)c4c(F)cccc4F)CC3)CC2=O)cc1 (stereo not drawn)	-19.3%	-4.7%	-1.9%	-11.1%	0.4	-0.8%
CC(=O)c1ccc(OCC(=O)NC2CCCN(Cc3ccccc3F)C2)cc1 (stereo not drawn)	15.2%	-6.0%	-4.0%	u	-10.1	-1.8%
Cc1cc(Cl)cc(Cl)c1OCCOc1cccc2cccnc12	-2.6%	23.1µM*	u	u	-21.8	u
O=C1N=C(N2CCN(c3ccccc3)CC2)S/C1=C\c1cn[nH]c1-c1ccccc1	4.61µM*	20.6µM*	-8.8%	13µM*	-18.7	-1.9%
Cc1ccc(S(=O)(=O)N2CCN(CCc3ccccc3)CC2)c(C)c1	u	-4.0%	u	u	-3.0	-27.7%
O=C(Nc1ccc(S(=O)(=O)NCc2cccnc2)cc1)c1ccccc1Cl	-14.2%	13µM*	0.7%	10.3µM*	2.0	-8.6%
O=C(CCCNS(=O)(=O)c1cccs1)N1CCN(c2cccc(Cl)c2)CC1	23.1µM*	u	-11.3%	u	-15.7	-7.1%
Cn1c(=O)n(C/C=C/c2ccccc2)c(=O)c2c1nc1n2CCN1c1ccc(F)cc1	x	3.1%	x	-18.3%	x	x
CC(C)N1CCc2c(sc(NC(=O)c3cc(-c4cccs4)nc4ccccc34)c2C(N)=O)C1	u	18.4µM*	u	9.2µM*	-21.0	u
COc1ccccc1CNC(=O)CCSCc1cccc(Cl)c1	2.7%	2.7%	1.4%	-12.1%	-71.6*	4.9%
COc1ccc(C(=O)c2cnc3ccccc3c2-c2ccccc2)cc1	u	-20.7%	-17.6%	u	27.9	-20.8%
CC1(C(=O)NCc2cccc(Cl)c2)Cc2c(-c3ccccc3)ccnc2O1 (stereo not drawn)	x	16.4µM*	-23.7%	8.2µM*	19.6	u
